Measured values: PubChem BioAssay (NCATS)
Inconclusive results are not listed. Active and inactive are the calls of the source. The call rests on the fitted dose curve; in most records, active means well fitted curve in the direction sought with a large enough effect; inconclusive means small, poorly fitted or top-dose-only effect, or another doubt; inactive means no such curve, though single readings can be large; an effect the other way counts as inactive or inconclusive.

Columns and labels:
[1] = Viability qHTS for spleen associated tyrosine kinase inhibitor (SYKi) drug resistant MV4-11 cells (AID 1963824); further: nearly all actives have a fitted effect of over 35% in size; further: potency means the concentration at half of the fitted maximal effect
How it was run: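 CellTiter-Glo luminescence, read 10 min after reagent addition, reports viability after a 72 hr compound exposure. Cells are an MV4-11 line made resistant to SYK inhibition, seeded at 500 per well onto compound-containing plates.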

[2] = Cellular viability qHTS for adrenocortical cancer (ACC) cell line SW-13 (AID 1963989); details: SW-13 ACC cells viability, CellTiter-Glo, 48 h; activity (max response): stronger effect = lower value; further: nearly all actives have a fitted effect of over 65% in size; further: potency means the concentration at half of the fitted maximal effect;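 on activity (max response): cells grown in serum-free medium with ITS supplement; on the % scale 0 is the no-effect control and ±100 the full control effect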
How it was run: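 Compound titrations (up to 46 uM final, in DMSO) were applied to SW-13 cells for 48 h at 37C/5% CO2. Reading used CellTiter-Glo after 20 min at room temperature; fitted curves yielded IC50 and efficacy.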

[3] = Cellular viability qHTS for adrenocortical cancer (ACC) cell line NCI-H295R (AID 1963990); further: nearly all actives have a fitted effect of over 60% in size; further: potency means the concentration at half of the fitted maximal effect
How it was run: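 Readout: CellTiter-Glo luminescence, 20 min RT. Exposure: 48 h, 37C/5% CO2. Cells: NCI-H295R, ITS-DMEM serum-free. Range: up to 46 uM. Analysis: 4PL fit, IC50 plus efficacy.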

[4] = Quantitative highthroughput screen to assess conditional lethalithy of NOMO1 cells grown in RPMI1640 with untreated serum (RPMI+s) (AID 1963876); further: nearly all actives have a fitted effect of over 35% in size; further: potency means the concentration at half of the fitted maximal effect;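 on Viability: 100% = DMSO wells and 0% = empty wells without cells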
How it was run: (§1)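 Each medium arm—HPLM with 10% dialyzed FBS, or RPMI1640 with 5 mM glucose and 10% untreated or dialyzed FBS—was screened against an 11-point, 3-fold compound titration for 48 h at 37 °C, with CellTiter-Glo luminescence as endpoint.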

[5] = Quantitative highthroughput screen to assess conditional lethalithy of NOMO1 cells grown in Human Plasma-Like Medium with dialyzed fetal bovine serum (HPLM+ds) (AID 1963878);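 further: 100% = DMSO wells and 0% = empty wells on each plate; nearly all actives have a fitted effect of over 35% in size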
How it was run: as §1

[6] = Quantitative highthroughput screen to assess conditional lethalithy of P12 Ichikawa cells grown in Human Plasma-Like Medium with dialyzed fetal bovine serum (HPLM+ds) (AID 1963879); details: Potency: viability; further: nearly all actives have a fitted effect of over 35% in size; further: potency means the concentration at half of the fitted maximal effect; on Viability: series mostly up to about 46 µM
How it was run: as §1

[7] = Quantitative highthroughput screen to assess conditional lethalithy of P12 Ichikawa cells grown in RPMI1640 with dialyzed fetal bovine serum (RPMI+ds) (AID 1963880); details: Potency: P12-Ichikawa viability; further: nearly all actives have a fitted effect of over 35% in size; further: potency means the concentration at half of the fitted maximal effect;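 on Viability: 100% = DMSO wells and 0% = empty wells on each plate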
How it was run: as §1

[8] = Quantitative highthroughput screen to assess conditional lethalithy of NOMO1 cells grown in RPMI1640 with dialyzed fetal bovine serum (RPMI+ds) (AID 1963877); further: nearly all actives have a fitted effect of over 30% in size; further: potency means the concentration at half of the fitted maximal effect;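 on Viability: series mostly up to about 46 µM; 100% = DMSO control wells and 0% = empty wells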
How it was run: as §1

[9] = Quantitative highthroughput screen to assess conditional lethalithy of P12 Ichikawa cells grown in RPMI1640 with untreated serum (RPMI+s) (AID 1963881); details: Potency: viability; further: nearly all actives have a fitted effect of over 35% in size; further: potency means the concentration at half of the fitted maximal effect;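 on Viability: series mostly up to about 46 µM; 100% = DMSO wells and 0% = empty wells without cells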
How it was run: as §1

[10] = Quantitative highthroughput screen to assess conditional lethalithy of SEM cells grown in Human Plasma-Like Medium with dialyzed fetal bovine serum (HPLM+ds) (AID 1963882); further: nearly all actives have a fitted effect of over 35% in size; further: potency means the concentration at half of the fitted maximal effect; on Viability: series mostly up to about 46 µM
How it was run: as §1

[11] = Quantitative highthroughput screen to assess conditional lethalithy of SEM cells grown in RPMI1640 with unreated serum (RPMI+s) (AID 1963883)
How it was run: as §1

[12] = Quantitative highthroughput screen to assess conditional lethalithy of SEM cells grown in RPMI1640 with dialyzed fetal bovine serum (RPMI+ds) (AID 1963884)
How it was run: as §1

CCCCCCCCCCCCCCCC[N+](C)(C)C
active: Potency [1] 1190 nM | Potency [2] 7310 nM | Potency [3] 8200 nM

CC[N+]1(CC)CCC(OC(=O)C(O)(c2ccccc2)c2ccccc2)C1 (configuration not stated)
inactive: Potency [1] | activity (max response) [2] 5.92% | Potency [3]

CC(C)NCC(O)c1ccccc1Cl (configuration not stated)
inactive: Potency [1] | Potency [3]

CCN(CC)CCOC(=O)C(C)(c1ccccc1)c1ccccc1
inactive: Potency [1] | activity (max response) [2] -13.3% | Potency [3]

CN1CCC(O)(c2ccc(F)cc2)C(C(=O)c2ccc(F)cc2)C1 (configuration not stated)
inactive: Potency [1] | Potency [3]

c1ccc(N2CCNCC2)cc1
inactive: Potency [1] | activity (max response) [2] 12.6% | Potency [3]

C=CCOC(Cn1ccnc1)c1ccc(Cl)cc1Cl (configuration not stated)
inactive: Potency [3]
active: Potency [1] 9440 nM

C[C@]12CC[C@H]3[C@@H](CCC4=CC(=O)CC[C@@]43C)[C@@H]1CC[C@@H]2C(=O)O
inactive: Potency [1] | activity (max response) [2] 11.4% | Potency [3]

OCCOc1ccccc1
inactive: Potency [1] | activity (max response) [2] 8.17% | Potency [3]

CCC(CC)(CNC(=O)CCCO)c1cccc(OC)c1
inactive: Potency [1] | activity (max response) [2] 8.71% | Potency [3]

CC[N+]1(C)CCCC(OC(=O)C(O)(c2ccccc2)c2ccccc2)C1 (configuration not stated)
inactive: Potency [1] | activity (max response) [2] 0.735% | Potency [3]

Cc1ccc(S(=O)(=O)N[C@@H](CCCCN)C(=O)CCl)cc1
inactive: Potency [1] | activity (max response) [2] 15.2% | Potency [3]

C[C@H]1CCCC=CC2C[C@H](O)C[C@@H]2[C@H](O)C=CC(=O)O1 (some centres not stated)
active: Potency [6] 37.2 nM | Potency [7] 23.5 nM
inactive: Potency [4] | Potency [5]

O=C(NCC1CCOCC1)c1cnc(Nc2ccc(Cl)cc2Cl)nc1C(F)(F)F
inactive: Potency [8] | Potency [6] | Potency [7] | Potency [9] | Potency [10] | Potency [11] | Potency [12] | activity (max response) [2] -11.7% | Potency [3]

CC[C@@H]1[C@@H](C)O[C@@](O)([C@@H](C)[C@H](O)[C@H](C)[C@H]2OC(=O)C=CC=C[C@@H](C)[C@@H]([C@@H](C)[C@@H](O)[C@H](C)[C@@]3(O)C[C@H](O[C@H]4C[C@H](O)[C@H](O)[C@H](C)O4)[C@H](CC)[C@@H](C)O3)OC(=O)C=CC=C[C@@H]2C)C[C@H]1O[C@H]1C[C@H](O)[C@H](O)[C@H](C)O1
active: Potency [4] 2960 nM | Potency [8] 2640 nM | Potency [6] 2960 nM | Potency [7] 3320 nM | Potency [9] 7430 nM | Potency [10] 2350 nM
